{"source": "PubChem BioAssay (EPA / NIEHS)", "note": "Results filed as inconclusive are left out. The source made the active and inactive calls. The calls were made as follows: active = hit-call score of the fitted dose curve at least 0.9, where 1 is the maximum; inconclusive = response in the unintended direction; inactive = score below 0.9."}
{"test": "ATG_M_32_TRANS: Attagene TRANS-FACTORIAL HepG2 Assay for M32 Transcription Factor (Internal Marker) (AID 2282984)", "conditions": "HepG2 Attagene TRANS M32 internal marker reporter", "description": "ATG_TRANS is a cell-based, multiplexed-readout assay that uses HepG2, a human liver cell line, with measurements taken at 24 hours after chemical dosing in a 24-well plate.ATG_M_32_TRANS is one of 30 assay component(s) measured or calculated from the ATG_TRANS assay. It is designed to make measurements of mRNA induction, a form of inducible reporter, as detected with fluorescence intensity signals by Reverse transcription polymerase chain reaction (RT-PCR) and Capillary electrophoresis technology.Data from the assay component ATG_M_32_TRANS was analyzed into 1 assay endpoint. This assay endpoint, ATG_M_32_TRANS, was analyzed in the positive analysis fitting direction relative to DMSO as the negative control and baseline of activity. Using a type of inducible reporter, measures of mRNA for gain-of-signal activity can be used to understand the background control at the transcription factor-level as they relate to the gene . Furthermore, this assay endpoint can be referred to as a secondary readout, because this assay has produced multiple assay endpoints where this one serves a background control function. To generalize the intended target to other relatable targets, this assay endpoint is annotated to the background measurement intended target family, where the subfamily is internal marker.\nHuman liver HepG2 cells are transiently transfected with multiple reporter transcription units (MRTUs) in 6-well plates using FuGene 6 reagent (Roche; 3 ml FuGene/1 mg DNA). The MRTU constructs are regulated by a cis-regulating element (promoter). […] A major difference between the CIS and TRANS system is that in CIS activities of endogenous TFs are measured, whereas the TRANS assay evaluates changes in activities of exogenous, chimeric NR-Gal4 proteins. […] At the end of 24 hour incubation, total RNA was isolated using TriZol reagent (Invitrogen). The isolated RNA is then reverse-transcribed using oligo(dT) primer and Mo-MLV reverse transcriptase (Invitrogen) with DNAse I (Ambion) treatment for 30 min. The one-tenth of the produced cDNA was amplified by PCR using Taq DNA polymerase (Invitrogen) and two reporter sequence-specific primers. The PCR products were fluorescently labeled by primer extension with 6-arboxyfluorescein (6-FAM) 5'-labeled reporter sequence-specific primer (2 min at 95 C, 20 s at 68 C and 10 min at 72 C) and these products were digested with 5U of HpaI (New England Biolabs) for 2h at 37 C. The fragments were purified using Qiaquick PCR columns (Qiagen), analyzed on an ABI 3130xL genetic analyzer (Applied Biosystems) with peak positions identified by using a set of X-rhodamine (ROX)-labeled MapMarker1000 molecular weight standards (BioVentures). The raw capillary electrophoresis data was processed using Attagraph software (Attagene)."}
{"smiles": "CC[N+](CC)(CC)CC", "outcome": "inactive"}
{"smiles": "C=CCCl", "outcome": "inactive"}
{"smiles": "O=c1nc(O)n(Cl)c(=O)n1Cl", "outcome": "inactive"}
{"smiles": "Cc1ccccc1OP(=O)(Oc1ccccc1C)Oc1ccccc1C", "outcome": "inactive"}
{"smiles": "CCOC(=O)c1ccccc1S(=O)(=O)NC(=O)Nc1nc(Cl)cc(OC)n1", "outcome": "inactive"}
{"smiles": "O=c1oc2ccccc2c(O)c1C(CC(O)c1ccc(-c2ccc(Br)cc2)cc1)c1ccccc1", "note": "(stereo not given)", "outcome": "inactive"}
{"smiles": "CC(C)(c1ccc(O)c(-c2ccccc2)c1)c1ccc(O)c(-c2ccccc2)c1", "outcome": "inactive"}
{"smiles": "O=C(CCl)Nc1ccccc1", "outcome": "inactive"}
{"smiles": "CCCCCCCCCCCCOS(=O)(=O)O", "outcome": "inactive"}
{"smiles": "CC(F)(F)CC(F)(F)F", "outcome": "inactive"}
{"smiles": "Cc1cc(Cl)ccc1OCCCC(=O)O", "outcome": "inactive"}
{"smiles": "Cc1cc(Cl)ccc1O", "outcome": "inactive"}
{"smiles": "O=[N+]([O-])c1c2ccccc2cc2ccccc12", "outcome": "inactive"}
{"smiles": "CCOC(=O)CCN(SN(C)C(=O)Oc1cccc2c1OC(C)(C)C2)C(C)C", "outcome": "inactive"}
{"smiles": "Oc1ccc(Cc2ccc(O)cc2)cc1", "outcome": "inactive"}
{"smiles": "Cc1cc(Cl)ccc1N", "outcome": "inactive"}
{"smiles": "COc1nn(C(=O)NS(=O)(=O)c2ccccc2OC(F)(F)F)c(=O)n1C", "outcome": "inactive"}
{"smiles": "CCCCOP(=O)(CCCC)OCCCC", "outcome": "inactive"}
{"smiles": "CCCCC(CC)COC(=O)Cl", "note": "(stereo not given)", "outcome": "inactive"}
{"smiles": "O=NN1CCCCCCC1", "outcome": "inactive"}
{"smiles": "CCCCCCCCBr", "outcome": "inactive"}
{"smiles": "CCC[N+](CCC)(CCC)CCC", "outcome": "inactive"}
{"smiles": "N#Cc1ccccc1N", "outcome": "inactive"}
{"smiles": "O=C(O)COc1cc(Cl)c(Cl)cc1Cl", "outcome": "inactive"}
{"smiles": "CN(C1CCCCC1)C1CCCCC1", "outcome": "inactive"}
{"smiles": "ClCc1ccccc1Cl", "outcome": "inactive"}
{"smiles": "O=C(O)COc1ccc(Cl)cc1", "outcome": "inactive"}
{"smiles": "CC1CC(=O)O1", "note": "(stereo not given)", "outcome": "inactive"}
{"smiles": "Cc1ccccc1OP(=O)(Oc1ccccc1)Oc1ccccc1", "outcome": "inactive"}
{"smiles": "CCCCOC(C)=O", "outcome": "inactive"}
{"smiles": "O=C(NC(=O)c1c(F)cccc1F)Nc1ccc(Cl)cc1", "outcome": "inactive"}
{"smiles": "CCCCOC(=O)COC(=O)c1ccccc1C(=O)OCCCC", "outcome": "inactive"}
{"smiles": "O=S1(=O)OC(c2cc(Br)c(O)c(Br)c2)(c2cc(Br)c(O)c(Br)c2)c2ccccc21", "outcome": "inactive"}
{"smiles": "N#CCCC(Br)(C#N)CBr", "note": "(stereo not given)", "outcome": "inactive"}
{"smiles": "[F][Sn]([c]1ccccc1)([c]1ccccc1)[c]1ccccc1", "outcome": "inactive"}
{"smiles": "CCOc1cc(C=O)ccc1O", "outcome": "inactive"}
{"smiles": "CN(C)CCN(C)C", "outcome": "inactive"}
{"smiles": "C#CCO", "outcome": "inactive"}
{"smiles": "CCN(N=O)C(N)=O", "outcome": "inactive"}
{"smiles": "C=C(C)C(=O)OCCCCOC(=O)C(=C)C", "outcome": "inactive"}
